# Test results taken from PubChem BioAssay (Tox21).
# Values without a mark were called inactive. Inconclusive results are not listed. Entries that show only a call come without a potency. The source made the active and inactive calls. Unless noted, calls come from the whole dose curve.
# System: not listed separately
# Assay: qHTS assay to identify small molecule agonists of the sonic hedgehog signaling (Shh) pathway (AID 1259368);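 note: NIH/3T3-derived 3T3Gli1-Luc cells carrying a stable Gli1-driven firefly luciferase reporter; nearly all actives have a fitted effect of over 15% in size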
# Conditions: NIH/3T3 Gli1-Luc reporter, luciferase, 24 h, active compounds read high; series mostly up to 92.4 µM
# Procedure, shortened: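 Luminescence was read after 30 min at room temperature with luciferase reagent. Before that, 3T3Gli1-Luc cells (NIH/3T3 clone, stable Gli1-Luc reporter; 2,000/well) were exposed to compounds for 24 hr at 37C, 5% CO2, compounds being added 4 hr post-plating.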
SMILES,outcome,activity change
N#CC1(N)CCCCC1,inactive,
CC(C)(C)c1ccc(C(=O)CCCCl)cc1,inactive,
CN(C)CCCN(C)C,,0.31% [at 8.39 µM]
CCCCC(CC)COC(=O)CC#N (centres undefined),inactive,
COc1ccc(Cl)cc1C,inactive,
Cc1cc(O)c(Cl)cc1C,inactive,
CN(C)c1ccncc1,inactive,
CC(C)(C)c1ccc(N)cc1,inactive,
CCCCCCCC(=O)N(C)C,inactive,
CCN1CCN(C(=O)N[C@@H](C(=O)N[C@@H]2C(=O)N3[C@@H]2SC(C)(C)[C@H]3C(=O)O)c2ccccc2)C(=O)C1=O,inactive,
Cc1ccccc1OCC(=O)O,inactive,
CC[N+](C)(CC)CC,inactive,
CCCCS,inactive,
CCC(C)c1nccnc1OC (centres undefined),inactive,
CC1(C)S[C@@H]2[C@H](NC(=O)Cc3ccccc3)C(=O)N2[C@H]1C(=O)O (tested in a mixture with another compound),inactive,
C=COCCCCO,inactive,
CCOC(=O)CC(C(C)=O)C(C)=O,inactive,
C=CCN(CC=C)CC=C,inactive,
CC(C)(C)OC=O,inactive,

SMILES,outcome,activity change
COc1ccccc1N1CCN(CC(O)COc2cc(OC)c(OC)c(OC)c2)CC1 (centres undefined),inactive,
C/C=C(\C)C=O,inactive,
CNC(C)=O,inactive,
O=Cc1ccccc1S(=O)(=O)O,inactive,
CCCCCCCCCCCCCCBr,inactive,
C[C@@H]1NC(=O)[C@@H](N)CNC(=O)[C@H](C2CCNC(N)=N2)NC(=O)/C(=C/NC(N)=O)NC(=O)[C@H](CNC(=O)C[C@@H](N)CCCN)NC1=O (some centres undefined),,0.0291% [at 0.349 µM]
COc1cc2nc(N3CCN(C(=O)C4CCCO4)CC3)nc(N)c2cc1OC (centres undefined),inactive,
O=S(=O)(O)CC(O)CCl (centres undefined),inactive,
C=CC(=O)OCC[N+](C)(C)C,inactive,
C=C(C)C(=O)OCCOC1CC2CC1C1C=CCC21 (centres undefined),inactive,
C/C=C/C(=O)CCCC,inactive,
CCCC(C)C(O)CC (centres undefined),inactive,
CCCCCCCCCCCBr,inactive,
CC1(C)CC(N)CC(C)(C)N1,inactive,
COc1cc(C(=O)NC2CCCNC2)cc(OC)c1OC (centres undefined),inactive,
Cc1cc(N)no1,inactive,
CC(=O)SCC(CC(=O)c1ccc(C)cc1)C(=O)O (centres undefined),inactive,
NCC1CCC(C(=O)Oc2ccc(CCC(=O)O)cc2)CC1 (centres undefined),inactive,
C[n+]1ccccc1/C=N/O,inactive,

# System: not listed separately
# Assay: qHTS assay to identify small molecule antagonists of the sonic hedgehog signaling (Shh) pathway (AID 1259369); note: nearly all actives have a fitted effect of over 45% in size
# Conditions: NIH/3T3 Gli1-Luc reporter, Shh antagonist, luminescence 24 h; series mostly up to 92.4 µM
# Procedure, shortened: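 Antagonist mode: compound added to 3T3 Gli1-Luc cells followed by conditioned-medium stimulation, 24 h at 37 C, 5% CO2. Inhibition taken as loss of Gli1-driven luciferase luminescence.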
SMILES,Potency,"activity change, negative = inhibition"
N#CC1(N)CCCCC1,inactive,
CC(C)(C)c1ccc(C(=O)CCCCl)cc1,inactive,
CN(C)CCCN(C)C,,5.84% [at 8.39 µM]
CCCCC(CC)COC(=O)CC#N (centres undefined),inactive,
COc1ccc(Cl)cc1C,inactive,
Cc1cc(O)c(Cl)cc1C,inactive,
CN(C)c1ccncc1,inactive,
CC(C)(C)c1ccc(N)cc1,inactive,
CCCCCCCC(=O)N(C)C,inactive,
CCN1CCN(C(=O)N[C@@H](C(=O)N[C@@H]2C(=O)N3[C@@H]2SC(C)(C)[C@H]3C(=O)O)c2ccccc2)C(=O)C1=O,inactive,
Cc1ccccc1OCC(=O)O,inactive,
CC[N+](C)(CC)CC,inactive,
CCCCS,inactive,
CCC(C)c1nccnc1OC (centres undefined),inactive,
CC1(C)S[C@@H]2[C@H](NC(=O)Cc3ccccc3)C(=O)N2[C@H]1C(=O)O (tested in a mixture with another compound),inactive,
C=COCCCCO,inactive,
CCOC(=O)CC(C(C)=O)C(C)=O,inactive,
C=CCN(CC=C)CC=C,inactive,
CC(C)(C)OC=O,inactive,

SMILES,Potency,"activity change, negative = inhibition"
COc1ccccc1N1CCN(CC(O)COc2cc(OC)c(OC)c(OC)c2)CC1 (centres undefined),inactive,
C/C=C(\C)C=O,inactive,
CNC(C)=O,inactive,
O=Cc1ccccc1S(=O)(=O)O,inactive,
CCCCCCCCCCCCCCBr,inactive,
C[C@@H]1NC(=O)[C@@H](N)CNC(=O)[C@H](C2CCNC(N)=N2)NC(=O)/C(=C/NC(N)=O)NC(=O)[C@H](CNC(=O)C[C@@H](N)CCCN)NC1=O (some centres undefined),,22.6% [at 0.349 µM]
COc1cc2nc(N3CCN(C(=O)C4CCCO4)CC3)nc(N)c2cc1OC (centres undefined),inactive,
O=S(=O)(O)CC(O)CCl (centres undefined),inactive,
C=CC(=O)OCC[N+](C)(C)C,inactive,
C=C(C)C(=O)OCCOC1CC2CC1C1C=CCC21 (centres undefined),inactive,
C/C=C/C(=O)CCCC,inactive,
CCCC(C)C(O)CC (centres undefined),inactive,
CCCCCCCCCCCBr,inactive,
CC1(C)CC(N)CC(C)(C)N1,inactive,
COc1cc(C(=O)NC2CCCNC2)cc(OC)c1OC (centres undefined),inactive,
Cc1cc(N)no1,inactive,
CC(=O)SCC(CC(=O)c1ccc(C)cc1)C(=O)O (centres undefined),inactive,
NCC1CCC(C(=O)Oc2ccc(CCC(=O)O)cc2)CC1 (centres undefined),inactive,
C[n+]1ccccc1/C=N/O,inactive,

# Molecular target: Estrogen receptor beta (Homo sapiens) (UniProt Q92731)
# Assay: qHTS assay to identify small molecule agonists of the estrogen receptor beta (ER-beta) signaling pathway (AID 1259377; active = well fitted activation curve with a large enough effect in the signal ratio in the repeat runs, not every such curve was filed as active; the % refers to the signal ratio)
# Conditions: ER-beta-UAS-bla HEK293T, beta-lactamase FRET ratio, 16 h; series mostly up to 92.4 µM
# Procedure, shortened: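 Measured by fluorescence intensity from a B/G FRET beta-lactamase substrate (2 h, room temperature) in ER-beta-UAS-bla HEK293T cells treated with DMSO-dissolved compounds for 16 hr at 37C and 5% CO2.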
# Chain of Estrogen receptor beta (Homo sapiens) (Q92731 whole entry, looked up): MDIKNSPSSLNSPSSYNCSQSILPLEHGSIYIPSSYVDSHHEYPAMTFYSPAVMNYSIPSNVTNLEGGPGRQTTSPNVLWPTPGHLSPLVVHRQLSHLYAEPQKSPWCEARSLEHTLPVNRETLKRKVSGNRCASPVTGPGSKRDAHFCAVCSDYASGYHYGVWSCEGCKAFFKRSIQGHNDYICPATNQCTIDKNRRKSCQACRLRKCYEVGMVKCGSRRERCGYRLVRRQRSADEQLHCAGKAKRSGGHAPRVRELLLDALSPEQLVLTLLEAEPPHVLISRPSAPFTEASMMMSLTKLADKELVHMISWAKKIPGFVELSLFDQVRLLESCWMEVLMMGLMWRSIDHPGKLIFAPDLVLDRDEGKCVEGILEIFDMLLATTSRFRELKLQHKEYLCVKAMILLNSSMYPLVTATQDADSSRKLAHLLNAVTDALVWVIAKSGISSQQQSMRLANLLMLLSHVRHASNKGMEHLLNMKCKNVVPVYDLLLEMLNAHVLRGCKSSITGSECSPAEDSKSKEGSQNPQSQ
SMILES,Potency,activation
N#CC1(N)CCCCC1,inactive,
CC(C)(C)c1ccc(C(=O)CCCCl)cc1,inactive,
CN(C)CCCN(C)C,,-0.616% [at 8.39 µM]
CCCCC(CC)COC(=O)CC#N (centres undefined),inactive,
COc1ccc(Cl)cc1C,inactive,
Cc1cc(O)c(Cl)cc1C,inactive,
CN(C)c1ccncc1,inactive,
CC(C)(C)c1ccc(N)cc1,inactive,
CCCCCCCC(=O)N(C)C,inactive,
CCN1CCN(C(=O)N[C@@H](C(=O)N[C@@H]2C(=O)N3[C@@H]2SC(C)(C)[C@H]3C(=O)O)c2ccccc2)C(=O)C1=O,inactive,
Cc1ccccc1OCC(=O)O,inactive,
CC[N+](C)(CC)CC,inactive,
CCCCS,inactive,
CCC(C)c1nccnc1OC (centres undefined),inactive,
CC1(C)S[C@@H]2[C@H](NC(=O)Cc3ccccc3)C(=O)N2[C@H]1C(=O)O (tested in a mixture with another compound),inactive,
C=COCCCCO,inactive,
CCOC(=O)CC(C(C)=O)C(C)=O,inactive,
C=CCN(CC=C)CC=C,inactive,
CC(C)(C)OC=O,inactive,

SMILES,Potency,activation
COc1ccccc1N1CCN(CC(O)COc2cc(OC)c(OC)c(OC)c2)CC1 (centres undefined),inactive,
C/C=C(\C)C=O,inactive,
CNC(C)=O,inactive,
O=Cc1ccccc1S(=O)(=O)O,inactive,
CCCCCCCCCCCCCCBr,inactive,
C[C@@H]1NC(=O)[C@@H](N)CNC(=O)[C@H](C2CCNC(N)=N2)NC(=O)/C(=C/NC(N)=O)NC(=O)[C@H](CNC(=O)C[C@@H](N)CCCN)NC1=O (some centres undefined),,1.61% [at 0.348 µM]
COc1cc2nc(N3CCN(C(=O)C4CCCO4)CC3)nc(N)c2cc1OC (centres undefined),inactive,
O=S(=O)(O)CC(O)CCl (centres undefined),inactive,
C=CC(=O)OCC[N+](C)(C)C,inactive,
C=C(C)C(=O)OCCOC1CC2CC1C1C=CCC21 (centres undefined),inactive,
C/C=C/C(=O)CCCC,inactive,
CCCC(C)C(O)CC (centres undefined),inactive,
CCCCCCCCCCCBr,inactive,
CC1(C)CC(N)CC(C)(C)N1,inactive,
COc1cc(C(=O)NC2CCCNC2)cc(OC)c1OC (centres undefined),inactive,
Cc1cc(N)no1,inactive,
CC(=O)SCC(CC(=O)c1ccc(C)cc1)C(=O)O (centres undefined),inactive,
NCC1CCC(C(=O)Oc2ccc(CCC(=O)O)cc2)CC1 (centres undefined),inactive,
C[n+]1ccccc1/C=N/O,inactive,
